Hit rate of the full screen: of about 360,000 compounds, about 4,600 (1.3%) were called active. The sample holds actives, similar compounds and a random draw of the others, so the mix is not that of the screen.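 The calls were made as follows: active = percent inhibition above its own plate's cutoff, namely the mean of that plate's compound wells plus 3 SD; inactive = the rest.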

In the experiment the target is Muscarinic acetylcholine receptor M1 (Homo sapiens) (UniProt P11229). The experiment in a line: human M1 muscarinic receptor antagonists, primary screen, CHO-K1 cells, Fluo-8 calcium fluorescence, 1536-well (AID 588852).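 Also: peak over basal fluorescence ratio during 140 s after agonist addition; 0% = ACh EC80 plus DMSO and 100% = DMSO alone without agonist.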 To be noted: CHO-K1 hM1, Fluo-8 calcium fluorescence, ACh EC80 antagonist; at 3 µM; active compounds read high.
Sequence of Muscarinic acetylcholine receptor M1 (Homo sapiens) (P11229 whole entry, looked up): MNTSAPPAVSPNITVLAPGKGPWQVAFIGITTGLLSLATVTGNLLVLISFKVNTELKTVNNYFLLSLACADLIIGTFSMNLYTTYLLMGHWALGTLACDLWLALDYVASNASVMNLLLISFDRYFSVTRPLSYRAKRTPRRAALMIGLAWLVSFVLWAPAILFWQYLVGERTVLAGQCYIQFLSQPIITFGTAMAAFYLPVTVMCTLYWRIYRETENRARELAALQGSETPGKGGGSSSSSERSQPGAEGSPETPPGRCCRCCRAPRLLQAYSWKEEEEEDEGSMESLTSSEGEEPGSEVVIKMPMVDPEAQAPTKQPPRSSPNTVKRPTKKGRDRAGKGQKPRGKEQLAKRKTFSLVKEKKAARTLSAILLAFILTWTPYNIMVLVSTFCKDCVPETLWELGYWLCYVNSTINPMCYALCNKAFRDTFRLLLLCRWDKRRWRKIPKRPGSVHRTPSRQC
In the case of `CCOc1ccc(NC(=O)CN(C)C(=O)c2cccc(S(=O)(=O)N3CCCC3)c2)cc1OCC`, the inhibition was 7.19% (inactive).
The figure for `C[C@H]1CN([C@@H](C)CO)S(=O)(=O)c2ccc(Br)cc2O[C@H]1CN(C)C(=O)c1cnccn1` is -4.86% (inactive).
The figure for `Cc1cc(C)cc(NC(=O)C(OC(=O)c2ccc(O)cc2)c2ccccc2)c1` (centres undefined) is 29.5% (active); for `Cc1ccc(-n2ncc3c2CCCC3NC(=O)c2cnccn2)cc1C` (centres undefined) it is -17.9% (inactive); for `COc1cccc(CNC(=O)CCC2CCCN(Cc3ccc(OC(F)F)cc3)C2)c1` (centres undefined) it is 20.6% (inactive).
As for `Cn1cc(CN2CCCCC2c2ccccn2)c(-c2ccc3c(c2)OCCO3)n1` (centres undefined), the figure is -3.05% (inactive); as for `CC(=O)Nc1ccc(Nc2ncnc3c2nnn3Cc2ccccc2Cl)cc1`, -1.5% (inactive).
In the case of `CSc1nc(C)nc(C2CC2)c1C#N`, the inhibition was -5.81% (inactive).
The figure for `COc1cccc(NC(=O)C2c3cc(OC)c(OC)cc3C(=O)N(C)C2c2cccnc2)c1` (centres undefined) is -10.6% (inactive); for `CCOC(=O)Nc1ccc2c(c1)N(C(=O)CCCl)c1ccccc1[S@]2=O` it is -17.2% (inactive).
As for `Cc1cc(N2CCCC2)ccc1NC(=O)COc1ccc(Cl)cc1`, the figure is 38.5% (active).
As for `O=C(COc1cccnc1[N+](=O)[O-])Nc1ccc(Cl)cc1F`, the figure is 3.68% (inactive); as for `COc1cccc(-n2cc3c(c2-c2ccccc2)c(=O)n(C)c(=O)n3C)c1`, 36.7% (active).
For the molecule `c1ccc2cc3[nH]c(CN4CCCCC4)nc3cc2c1`, the inhibition is -5.8% (inactive).
As to `C[C@@H]1CN([C@@H](C)CO)C(=O)CCCn2nncc2CO[C@H]1CN(C)Cc1ccc(C(F)(F)F)cc1`, the inhibition was -8.15% (inactive).
For the molecule `FC(F)(F)c1cccc(NC(=S)Nc2cccc(Cl)c2)c1`, the inhibition is 27.5% (active).
As for `CC(C)c1ccc(NC(=O)Cn2ncc3ccccc32)cc1`, the figure is -20.8% (inactive); as for `COc1ccc(S(=O)(=O)N2CCN(C(=O)N(C)C)C2C)cc1` (centres undefined), -7.85% (inactive); as for `COc1ccc(OC)c(Cc2cnc3nc(N)nc(N)c3c2C)c1`, -0.49% (inactive).
Regarding `CCc1noc(C)c1C(=O)N1CCCSC1=Nc1ccccc1OC`, the inhibition was 3.24% (inactive).
The figure for `C[C@@H]1CN([C@@H](C)CO)C(=O)c2cc(Br)cnc2O[C@H]1CN(C)Cc1ccc(-c2ccccc2)cc1` is -3.44% (inactive); for `COc1cccc(OC)c1C(=O)N1CCN(Cc2ccccc2F)CC1` it is -1.36% (inactive); for `Cc1ccc2nc(-c3ccco3)c(Cc3cccc(Cl)c3)n2c1` it is -5.65% (inactive).
As to `CN1CCN(C(=O)N2c3ccccc3CCc3ccccc32)CC1`, the inhibition was 96.2% (active).
The figure for `Nc1nc2c(ncn2[C@@H]2O[C@H](CNS(=O)(=O)N3CCc4ccccc4C3)[C@@H](O)[C@H]2O)c(=O)[nH]1` is -4.64% (inactive); for `COc1ccc(S(=O)(=O)NCCOc2ccccc2)cc1F` it is -7.76% (inactive).
On to `OCC1(CCc2ccccc2)CCN(Cc2ccc3nsnc3c2)CC1`, for which the inhibition was -4.82% (inactive).
Consider `CCOc1ccc(CCNC(=O)C2=C(C)C(=O)OC23CCC(C)CC3)cc1OCC` (centres undefined), for which the inhibition is -7.29% (inactive).
As for `Cc1cc2c(cc1C)N(C(=O)CN1C(=O)c3ccccc3C1=O)C(C)(C)c1ssc(=S)c1-2`, the figure is 9.39% (inactive); as for `CCOc1ccc(CCNC(=O)COC(=O)C2CCN(c3ccc(C(F)(F)F)cn3)CC2)cc1OCC`, 38.9% (active).
The figure for `CN1CCN(C2Cc3ccc(Cl)cc3Sc3ccc(F)cc32)CC1` (centres undefined) is 60% (active); for `CC(=O)N1C[C@@H](CO)[C@@H](N(C)C(=O)c2ccco2)C[C@H]1c1ccccc1` it is 30.9% (inactive); for `COc1cc(C2OC(c3cc(OC)c(OC)c(OC)c3)C(C)C2C)cc(OC)c1OC` (centres undefined) it is 0.63% (inactive).
The figure for `CCc1cc2c(N3CCN(c4nnc(CC)s4)CC3)ncnc2s1` is 6.82% (inactive); for `Cc1c2cnn(CC(=O)NCc3ccccn3)c(=O)c2c(C)n1Cc1ccc(Cl)cc1` it is -7.49% (inactive); for `O=C1OC(Cc2ccccc2)C(c2ccccc2)C1=O` (centres undefined) it is -4.64% (inactive).
As for `CCc1ccc(CN(C)C(C)C(=O)Nc2ccc(S(=O)(=O)N3CCCC3)cc2)cc1` (centres undefined), the inhibition is 88.9% (active).
The figure for `O=C1CCN(CCc2ccccc2)CCN1CCOc1ccccc1` is -21.3% (inactive); for `CCOC1=C2CN(S(=O)(=O)c3ccc(C)cc3)[C@H](c3cccs3)C[C@H]2[C@H]2C(=O)N(c3ccccc3)C(=O)[C@H]2C1` it is 1.5% (inactive).
The figure for `COc1ccc(C2CC(c3cccs3)=NN2C(=O)CSc2nncs2)cc1OC` (centres undefined) is -3.74% (inactive); for `N#CC1(NC(=O)COC(=O)CSc2ccc(F)cc2)CCCCC1` it is -5.4% (inactive).
With `Cc1cc(Nc2cc(N3CCN(C)CC3)nc(Sc3ccc(NC(=O)C4CC4)cc3)n2)n[nH]1`, the inhibition was -2.83% (inactive).
The figure for `Cc1ccc(C(=O)NCC(=O)OCc2nnc(-c3ccccc3)o2)cc1` is -11.3% (inactive); for `CC(=NNC(=O)c1ccc2nc[nH]c2c1)c1ccc(Br)cc1` it is 35.2% (active).
As for `COc1ccc(-c2cc3c(c4c2ccn4C)C2CCC3C2)cn1` (centres undefined), the figure is 3.78% (inactive); as for `CCCCN1C(N)=NC[C@@H]1Cc1ccccc1`, -1.32% (inactive).
The figure for `CCOCCCNS(=O)(=O)Cc1ccccc1` is -12.6% (inactive); for `O=c1[nH]c2ccccc2n1C1CCN(CCOc2ccccc2)CC1` it is 78.4% (active).
On to `CCc1cc2c(SCC(=O)Nc3ncc(Cl)c(C)c3Cl)ncnc2s1`, for which the inhibition was 3.21% (inactive).
Turning to `COc1ccc(-c2[nH][nH]c(=O)c2NC(=O)c2ccc([N+](=O)[O-])cc2)cc1`, the inhibition is -25% (inactive).
As for `O=C(Nc1ccc(S(=O)(=O)N2CCCCC2)cc1)C1CC(=O)N(c2ccc(F)cc2)C1` (centres undefined), the figure is -6.03% (inactive); as for `CCOC(=O)c1ccc(NC(=O)Cn2cnc3cc(C)c(C)cc32)cc1`, 37.4% (active); as for `CSc1nsc(SC)c1NC(=O)OC1CCCCC1`, -9.68% (inactive).
As for `Cc1nc(COc2cc3oc(=O)cc(C)c3cc2Cl)cs1`, the figure is -7.17% (inactive); as for `COc1ccc(NC(=O)NC2CC3CCCC(C2)N3Cc2ccccc2)cc1` (centres undefined), 1.24% (inactive).
In the case of `Cc1cccc(C)c1NC(=O)c1ccc(CN2CCc3ccccc3C2)cc1`, the inhibition is 4.61% (inactive).
`CC1=C(C(=O)N2CCOCC2)CC(CC(=O)NCCCN(C)C)C(=O)N1Cc1ccc(C(C)(C)C)cc1` (centres undefined): the inhibition is -15.7% (inactive).
The figure for `CC(=O)N1c2ccc(S(=O)(=O)N3CCC(C(=O)N4CCN(c5ccccc5)CC4)CC3)cc2CC1C` (centres undefined) is 10.8% (inactive).
The figure for `CCCCNC(=O)c1nc(C2CCN(S(=O)(=O)c3ccc(F)c(F)c3)CC2)oc1-c1cccc(C(F)(F)F)c1` is -12% (inactive).

These data come from PubChem BioAssay AID588852 (The Scripps Research Institute Molecular Screening Center, 2011).
